HT1080-NT tox – kills 2HG-producing HT-1080-NT fibrosarcoma cells | HT-1080-NT fibrosarcoma viability, CellTiter-Glo ATP luminescence, 48 h | Potency, µM (doses to about 46.1 µM), for the others: top-dose activity, negative = less viability, usual class: cytotoxic | hit rate 1.6% among 360,000;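 further: NT is the 2HG producing partner of a matched IDH1 knockdown line; 0% = DMSO-treated cells and -100% = media-only wells without cells; nearly all actives have a fitted effect of over 55% in size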
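HT-1080-NT fibrosarcoma cells (2HG-overproducing), 750 cells/well in RPMI with 5% FBS, dosed after 2 h and incubated 48 h at 37C. CellTiter-Glo luminescence normalized to DMSO and no-cell wells; concentration-response curves fitted and classed.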
SW480 rerep – DNA re-replication induction in SW480 cells; Potency, µM (titrated, usually from 46.1 µM), without a hit: at the highest dose re-replication activation, usual class: activators; hit rate 1.8% among 340,000; SW480 DNA re-replication, Hoechst DNA content imaging, 48 h; further: % of control where 0% means no effect; nearly all actives have a fitted effect of over 55% in size
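Cells (250 per well) received 23 nL compound or DMSO by pin tool and were kept 48 hr at 37 C, 5% CO2. Nuclei were then stained with Hoechst for 40 min and scanned for DNA content.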
MCF10A rereplic – induces DNA re-replication in MCF 10a normal breast cells. Potency, µM (top dose mostly 46.1 µM), inactives show at the top dose activity, positive = re-replication, hits mostly activators. MCF 10A DNA re-replication, Hoechst nuclear intensity, 48 h. AID 624296. hit rate 2.9% among 350,000; further: % of control where 0% means no effect; nearly all actives have a fitted effect of over 50% in size
KB-V1 cytotox – KB-V1 MDR subline cytotoxicity; KB-V1 MDR cells viability, CellTiter-Glo, 72 h; Potency, µM (highest dose often 46.1 µM), most hits filed as cytotoxic; hit rate 3.4% among 400,000; further: on the % scale 0 is the no-effect control and ±100 the full control effect; nearly all actives have a fitted effect of over 60% in size
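Potencies derive from concentration-effect curves fitted to normalized luminescence (CellTiter-Glo) of KB-V1 cells treated for 72 h at 37 degrees C in phenol-red-free DMEM containing 10% FBS.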
KB-3-1 cytotox – kills parental KB-3-1 adenocarcinoma cells; KB-3-1 viability, CellTiter-Glo ATP luminescence, 72 h; Potency, µM (series often up to 46.1 µM), usual class: cytotoxic; hit rate 1.4% among 400,000; AID 1347075; further: on the % scale 0 is the no-effect control and ±100 the full control effect; nearly all actives have a fitted effect of over 60% in size
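Cytotoxicity in the drug-sensitive parental line KB-3-1 was scored as loss of CellTiter-Glo luminescence following 72 h incubation with compound. Values come from curve fitting of normalized concentration-response data.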
HT1080 IDH1KD tx – HT-1080 IDH1 knockdown cell toxicity (counter line); HT-1080 IDH1 knockdown viability, ATP luminescence, 48 h; Potency, µM (doses to about 46.1 µM), without a hit: at the top dose activity, negative = toxicity, most hits filed as cytotoxic; hit rate 2% among 360,000;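 further: 0% = DMSO wells and -100% = cell-free medium wells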
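HT-1080-IDH1KD cells (IDH1 knocked down), 750/well in RPMI with 5% FBS, treated with compound 48 h at 37 degrees C. Viability by CellTiter-Glo luminescence, normalised to DMSO and no-cell wells; concentration-response curves classed.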
An asterisk follows results filed as active; [ ] = another dose, or the depositor's remark. Rows were chosen to be rich in hits. Some 7.9% of all compounds tested hit in one or more screens of this group. The call rests on the fitted dose curve; in most records, active means well fitted curve in the direction sought with a large enough effect; inconclusive means small, poorly fitted or top-dose-only effect, or another doubt; inactive means no such curve, though single readings can be large; an effect the other way counts as inactive or inconclusive. Potency means the concentration at half of the fitted maximal effect.

How did CC(=O)c1cccc(NC(=O)c2cccc(N3C(=O)c4ccccc4C3=O)c2)c1 do in these assays?
HT1080-NT tox: 6%; SW480 rerep: -7%; MCF10A rereplic: 13%; KB-V1 cytotox: inactive; KB-3-1 cytotox: inactive; HT1080 IDH1KD tx: -4%

Results for COc1ccc(NC(=O)c2cccc(OC(=S)N3CCOCC3)c2)cc1 ?
HT1080-NT tox: -23%; SW480 rerep: -7%; MCF10A rereplic: -2%; KB-V1 cytotox: 16µM*; KB-3-1 cytotox: inactive; HT1080 IDH1KD tx: -7%

How did O=c1n(CC2CO2)c(=O)n(CC2CO2)c(=O)n1CC1CO1 (configuration not stated) do in these assays?
HT1080-NT tox: 0%; SW480 rerep: 9.2µM*; MCF10A rereplic: 1.8µM*; KB-V1 cytotox: inactive; KB-3-1 cytotox: inconclusive; HT1080 IDH1KD tx: -21%

What do the screens show for `CN(c1ccccc1)S(=O)(=O)c1cccc(C(=O)NC2CCCCC2)c1`?
HT1080-NT tox: 4%; SW480 rerep: -2%; MCF10A rereplic: inconclusive; KB-V1 cytotox: 15µM*; KB-3-1 cytotox: inactive; HT1080 IDH1KD tx: 7%

How did CCOc1cc(NC(=O)c2ccccc2OC)c(OCC)cc1NC(=O)c1ccccc1 do in these assays?
HT1080-NT tox: 9%; SW480 rerep: 15µM*; MCF10A rereplic: inconclusive; KB-V1 cytotox: inactive; KB-3-1 cytotox: inconclusive; HT1080 IDH1KD tx: 15%

How did Cc1noc(C)c1CSCC(=O)N(C)CC(=O)Nc1ccc(Cl)cc1 do in these assays?
HT1080-NT tox: -3%; SW480 rerep: -1%; MCF10A rereplic: -26%; KB-V1 cytotox: inactive; KB-3-1 cytotox: inactive; HT1080 IDH1KD tx: 0%

What do the screens show for `COc1ccc(NC(=O)c2c(N)no[n+]2[O-])cc1`?
HT1080-NT tox: 0.73µM*; SW480 rerep: 1%; MCF10A rereplic: inconclusive; KB-V1 cytotox: inactive; KB-3-1 cytotox: inconclusive; HT1080 IDH1KD tx: 0.73µM*

Results for O=C(Nc1ccc2oc(Cc3ccc(Cl)cc3)nc2c1)c1cccnc1 ?
HT1080-NT tox: inconclusive; SW480 rerep: 16µM*; MCF10A rereplic: inconclusive; KB-V1 cytotox: inconclusive; KB-3-1 cytotox: inactive; HT1080 IDH1KD tx: -12%

What do the screens show for `O=C(CSc1nnnn1-c1cccc(F)c1)NC1CCCCC1`?
HT1080-NT tox: 0%; SW480 rerep: -7%; MCF10A rereplic: -3%; KB-V1 cytotox: 18µM*; KB-3-1 cytotox: inactive; HT1080 IDH1KD tx: -1%

What do the screens show for `Cc1cc([N+](=O)[O-])ccc1NC(=O)C(C)N1CCN(c2ccccn2)CC1` (configuration not stated)?
HT1080-NT tox: 1%; SW480 rerep: -1%; MCF10A rereplic: 0%; KB-V1 cytotox: 21µM*; KB-3-1 cytotox: inactive; HT1080 IDH1KD tx: 1%

What do the screens show for `Cn1cccc1C(=O)Nc1ccc(Cl)c(S(=O)(=O)N2CCCCC2)c1`?
HT1080-NT tox: -1%; SW480 rerep: 1%; MCF10A rereplic: 2%; KB-V1 cytotox: 21µM*; KB-3-1 cytotox: inconclusive; HT1080 IDH1KD tx: -3%

What do the screens show for `COC(=O)c1ccc(CSc2nc3c([nH]c4ccccc43)c(=O)n2-c2ccc(F)cc2)o1`?
KB-V1 cytotox: inactive; KB-3-1 cytotox: inactive

How did Cc1c(C)n(CCN(C)C)c2ccc(C(=O)OCCN(C)C)cc12 do in these assays?
HT1080-NT tox: inconclusive; SW480 rerep: 26%; MCF10A rereplic: -2%; KB-V1 cytotox: inactive; KB-3-1 cytotox: inactive; HT1080 IDH1KD tx: inconclusive

Results for O=[N+]([O-])c1ccc(-c2nc(Nc3ccc(O)cc3)c3ccccc3n2)cc1 ?
HT1080-NT tox: 5%; SW480 rerep: -10%; MCF10A rereplic: 24%; KB-V1 cytotox: inactive; KB-3-1 cytotox: inactive; HT1080 IDH1KD tx: 10%

Results for CC(C)c1ccc(Nc2nc(Cl)nc(NCc3ccco3)n2)cc1 ?
HT1080-NT tox: inconclusive; SW480 rerep: 5.8µM*; MCF10A rereplic: 23µM*; KB-V1 cytotox: inactive; KB-3-1 cytotox: inconclusive; HT1080 IDH1KD tx: inconclusive

Results for COc1ccccc1N1CCN(C(=O)c2ccc3ncsc3c2)CC1 ?
HT1080-NT tox: 12µM*; SW480 rerep: 16µM*; MCF10A rereplic: 21µM*; KB-V1 cytotox: 12µM*; KB-3-1 cytotox: 5.2µM*; HT1080 IDH1KD tx: 8.2µM*

Results for CC1(C)Cc2ccccc2-c2n[nH]c(=S)n21 ?
HT1080-NT tox: 14µM*; SW480 rerep: 0%; MCF10A rereplic: 2%; KB-V1 cytotox: inconclusive; KB-3-1 cytotox: inactive; HT1080 IDH1KD tx: 11µM*

What do the screens show for `Cc1ccc(C(=O)c2cn(Cc3ccccc3C)c3nc(C)ccc3c2=O)cc1`?
KB-V1 cytotox: inactive; KB-3-1 cytotox: inactive

How did Cc1cccc(N(C(=O)CNC(=O)c2ccco2)C(C(=O)NC2CCCCC2)c2cccnc2)c1 (configuration not stated) do in these assays?
HT1080-NT tox: 0%; SW480 rerep: -7%; MCF10A rereplic: -4%; KB-V1 cytotox: inactive; KB-3-1 cytotox: inactive; HT1080 IDH1KD tx: -1%

Results for CCOc1ccccc1CNC(=O)c1ccc(Sc2ccc(Cl)cc2)c(NC(C)=O)c1 ?
HT1080-NT tox: 0%; SW480 rerep: inconclusive; MCF10A rereplic: 20%; KB-V1 cytotox: 18µM*; KB-3-1 cytotox: inactive; HT1080 IDH1KD tx: 3%

Results for O=C1NC[C@@H](CCCCN2CCN(CCC3CCCCC3)C(=O)C2=O)N(Cc2ccccc2)C1=O ?
HT1080-NT tox: -9%; KB-V1 cytotox: inactive; KB-3-1 cytotox: inactive; HT1080 IDH1KD tx: 7%

What do the screens show for `CC(C)CCNC(=O)c1ccc(Cn2c(SCC(N)=O)nc3ccccc3c2=O)cc1`?
KB-V1 cytotox: inactive; KB-3-1 cytotox: inactive

Results for NS(=O)(=O)c1ccc(NC(=O)COC(=O)c2ncc(Cl)c(Cl)c2Cl)cc1 ?
HT1080-NT tox: -5%; SW480 rerep: -4%; MCF10A rereplic: -3%; KB-V1 cytotox: inactive; KB-3-1 cytotox: inactive; HT1080 IDH1KD tx: -6%

How did CC(C)=N/N=c1\scc(C)n1Cc1ccco1 do in these assays?
HT1080-NT tox: 2%; SW480 rerep: -6%; MCF10A rereplic: 14%; KB-V1 cytotox: inactive; KB-3-1 cytotox: inactive; HT1080 IDH1KD tx: 1%

Results for CC(C)NC(=O)CN1CCN(C(c2ccnc3ccccc23)c2nnnn2-c2ccc3c(c2)OCCO3)CC1 (configuration not stated) ?
HT1080-NT tox: 15%; KB-V1 cytotox: inactive; KB-3-1 cytotox: inactive; HT1080 IDH1KD tx: 6%

Results for Cc1cc(C)c(OCC(=O)Nc2ccccc2N2CCOCC2)c(C)c1 ?
HT1080-NT tox: -11%; SW480 rerep: inconclusive; MCF10A rereplic: inconclusive; KB-V1 cytotox: inactive; KB-3-1 cytotox: 21µM*; HT1080 IDH1KD tx: inconclusive
